Compounds with a hit are over-represented: about 12% of the library has one in this group of screens.
HP1b binding inh: HTS for Inhibitors of HP1-beta Chromodomain Interactions with Methylated Histone Tails | Chromobox protein homolog 1 (Homo sapiens), P83916 | AlphaScreen HP1-beta / biotin-H3K9me3 peptide binding | Potency, µM (series often up to 114 µM), for the others: at the highest dose activity change, negative = inhibition, actives largely listed as inhibitors | hit rate 0.56% among 390,000 | AID 540317, 2011; further: potency means the concentration at half of the fitted maximal effect; nearly all actives have a fitted effect of over 70% in size
Target sequence (P83916 whole entry, looked up): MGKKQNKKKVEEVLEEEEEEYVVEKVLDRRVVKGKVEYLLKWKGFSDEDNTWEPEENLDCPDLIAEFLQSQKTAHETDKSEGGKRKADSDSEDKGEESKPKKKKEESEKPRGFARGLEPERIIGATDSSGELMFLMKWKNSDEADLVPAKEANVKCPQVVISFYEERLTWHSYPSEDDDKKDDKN
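AlphaScreen: HP1-beta (50 nM) preformed 30 min with biotin-H3(1-18)K9me3 peptide (50 nM) in PBS pH 7.4, 0.01% Tween-20. Compound added for 30 min at RT, then streptavidin donor/nickel chelate acceptor beads (10 ug/mL) for 30 min.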
JMJD2A Tudor inh: qHTS Assay for Inhibitors of JMJD2A-Tudor Domain; Lysine-specific demethylase 4A (Homo sapiens), O75164; AlphaScreen JMJD2A-Tudor / H3K4me3 peptide binding; Potency, µM (titrated, usually from 114 µM), for the others: top-dose activity change, negative = inhibition, usual class: inhibitors; hit rate 4.4% among 390,000; AID 504339, 2011; further: potency means the concentration at half of the fitted maximal effect; on the % scale 0 is the no-effect control and ±100 the full control effect; nearly all actives have a fitted effect of over 50% in size
BAZ2B inh: qHTS Assay for Inhibitors of BAZ2B | Bromodomain adjacent to zinc finger domain protein 2B (Homo sapiens), Q9UIF8 | AlphaScreen BAZ2B-H3K14Ac peptide displacement | Potency, µM (highest dose often 114 µM), for the others: at the top dose activity change, negative = inhibition, actives largely listed as inhibitors | hit rate 4.4% among 360,000; further: potency means the concentration at half of the fitted maximal effect; on the % scale 0 is the no-effect control and ±100 the full control effect; nearly all actives have a fitted effect of over 60% in size
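Multi-concentration screen (max 110 uM) measuring displacement of acetylated histone H3 peptide from BAZ2B by AlphaScreen, using 50 nM protein, 50 nM peptide and 10 ug/mL streptavidin donor plus Ni-chelate acceptor beads.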
PI5P4Ka inh: qHTS for Inhibitors of phosphatidylinositol 5-phosphate 4-kinase (PI5P4K) | hit rate 1.2% among 330,000 | PI5P4Kalpha enzyme, ADP-Glo luminescence, 60 min; stronger effect = lower value | AID 652105, 2013 | max response, % | Phosphatidylinositol 5-phosphate 4-kinase type-2 alpha (Homo sapiens), P48426; active means max response of -50% or lower; inconclusive means between -30% and -50%; inactive means -30% or higher; further: value at the top dose of about 77 µM; on the % scale 0 is the no-effect control and ±100 the full control effect
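Compounds were pin-transferred onto PI5P4Kalpha and substrate in HEPES pH 7.4 buffer with EGTA, CHAPS and 5% DMSO. ATP (5 microM final) started the reaction, which ran 60 minutes at room temperature before ADP-Glo detection.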
PLK1 PBD inh: qHTS for Inhibitors of PLK1-PDB (polo-like kinase 1 - polo-box domain): Primary Screen. Plk1 PBD binding of FITC phosphopeptide, fluorescence polarization. AID 720504, 2013. Potency, µM, for inactives: max response, negative = inhibition, usual class: inhibitors. Serine/threonine-protein kinase PLK1 (Homo sapiens), P53350. hit rate 2.8% among 360,000; further: potency means the concentration at half of the fitted maximal effect; series mostly up to about 57 µM; on the % scale 0 is the no-effect control and ±100 the full control effect; nearly all actives have a fitted effect of over 65% in size
G9a inh: qHTS Assay for Inhibitors of Histone Lysine Methyltransferase G9a. AID 504332, 2011. Histone-lysine N-methyltransferase EHMT2 (Homo sapiens), Q96KQ7. hit rate 8.8% among 350,000. G9a H3K9 monomethylation, AlphaScreen, 2 h. Potency, µM (series often up to 102 µM), without a hit: at the top dose activity, negative = inhibition, actives largely listed as inhibitors; further: potency means the concentration at half of the fitted maximal effect; on the % scale 0 is the no-effect control and ±100 the full control effect; nearly all actives have a fitted effect of over 75% in size
Target sequence (Q96KQ7 913-1193 limits assumed): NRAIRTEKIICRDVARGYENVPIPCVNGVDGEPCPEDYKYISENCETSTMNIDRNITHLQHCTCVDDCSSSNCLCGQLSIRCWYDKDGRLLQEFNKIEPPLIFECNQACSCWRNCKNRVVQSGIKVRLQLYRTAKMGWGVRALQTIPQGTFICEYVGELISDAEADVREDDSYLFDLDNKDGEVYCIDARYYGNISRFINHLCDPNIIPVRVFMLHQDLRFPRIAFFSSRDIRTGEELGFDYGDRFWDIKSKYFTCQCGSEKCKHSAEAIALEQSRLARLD
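Using a bead-based AlphaScreen, monomethylated H3K9 product from 2 h room-temperature reactions (G9a 20 nM, peptide 500 nM, SAM 20 uM) was detected with 0.5 ug/mL rabbit anti-H3K9me1 antibody.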
An asterisk follows results filed as active; ? = inconclusive; . = no result given; [ ] = dose if it differs, or a comment. Unless noted, the call rests on the fitted dose curve; in most records, active means well fitted curve in the direction sought with a large enough effect; inconclusive means small, poorly fitted or top-dose-only effect, or another doubt; inactive means no such curve, though single readings can be large; an effect the other way counts as inactive or inconclusive.

SMILES	HP1b binding inh	JMJD2A Tudor inh	BAZ2B inh	PI5P4Ka inh	PLK1 PBD inh	G9a inh
CCC(c1ccc(O)c(O)c1)C(CC)c1ccc(O)c(O)c1 (configuration not stated)	?	79µM*	.	-26	?	.
CN(CCOc1ccccc1)CC(=O)Nc1ccc(Cl)cc1[N+](=O)[O-]	25µM*	0.79µM*	13µM*	2	2%	3.5µM*
Cn1c2c(c(=O)n(C)c1=O)C(c1ccccc1[N+](=O)[O-])CC(=O)N2 (configuration not stated)	22%	-2%	0%	.	.	-20%[59 µM]
CC(NS(=O)(=O)c1ccccc1)C(=O)Nc1nccs1 (configuration not stated)	40%	-20%	-3%	-10	21µM*	-1%[59 µM]
NS(=O)(=O)c1ccc(CCNC(=O)c2cc(-c3ccco3)nc3ccccc23)cc1	0%	?	1%	?	?	?
N#Cc1cc2cc3c(cc2nc1SCC(=O)N1CCOCC1)OCCO3	14%	-15%	-11%	3	-6%	-49%
CC(OCCN1CCCC1)(c1ccc(F)cc1)c1ccc(F)cc1	23%	89µM*	-3%	-5	30µM*	8%[59 µM]
COc1ccc(-n2c(-c3ccc(C)cc3)cc3c2CC(C)(C)CC3=O)c(OC)c1	?	18µM*	14µM*	.	.	13µM*
COC(=O)c1cc(NC(=O)c2ccc(OC)cc2)c(=O)oc1C	1%	-16%[11.4 µM]	-2%	10	?	-26%
Cc1ccnc(Nc2nc(-c3ccc(F)cc3)cs2)c1	30%	-26%	-38%	10	-9%	?
COc1ccc(C2OC(CCc3ccccc3)CC3=C2C(=O)OC(C)(C)O3)cc1 (configuration not stated)	.	.	.	19	-6%	.
O=C(Nc1c(-c2ccc3c(c2)OCO3)[nH][nH]c1=O)c1ccc2c(c1)OCO2	.	.	.	-29	-23%	.
CCOc1ccccc1CNC(=O)C1CCN(S(=O)(=O)c2c(C)noc2/C=C/c2ccc(C)cc2)CC1	23%[57 µM]	-22%	-6%	.	.	13%[59 µM]
CCN(CC)c1ccc(-n2cc3c(=O)n(C)c(=O)n(C)c3c2)cc1	32µM*	56µM*	32µM*	-23	-13%	-39%[12.7 µM]
CNC(=O)c1ccc(NC(=O)CCNC(=O)Nc2ccccc2)cc1	38%	-1%	-2%	6	-2%	45µM*
Cc1ccc(NC(=O)CC2Oc3ccc(C)cc3NC2=O)cc1 (configuration not stated)	10%	-17%	-24%	1	?	?
O=C(CSc1nnc(-c2ccccn2)n1Cc1ccco1)c1ccccc1	7%	?	?	0	-2%	40µM*
CCc1cccc(OCCOCCN2CCCC2)c1	?	10µM*	79µM*	-2	-2%	10µM*
CCCCN(CC)C(=S)Nc1ccc2nc(N3CCN(C)CC3)cc(C)c2c1	-1%[57 µM]	?	?	7	-13%	40µM*
CCCCn1c(=O)c2oc3ccccc3c2n(Cc2cccc(C)c2)c1=O	38%	10%	3%	.	.	-4%[59 µM]
CCN(CC)c1ccc(/C=N/NC(=O)c2c[nH]c3ccccc23)cc1	3%	-33%	?	1	-5%	8.9µM*
CC(C)OC(=O)c1c(N)sc2c1CCCC2	-36%	?	.	.	24µM*	.
COc1ccc(OCCCn2ccnc2)cc1	16µM*	0.89µM*	22µM*	-2	-11%	-50%[2.33 µM]
O=NN(Cc1cccnc1)C(=O)NC1CCCCC1	.	.	.	0	27µM*	.
Cc1ccc(N(Cc2ccccc2)C(=O)c2ccc(F)c(S(=O)(=O)N3CCOCC3)c2)cc1	-1%	-17%	-4%	4	-8%	45µM*
O=C(NC1CCCCCCC1)c1ccc2c(c1)OCO2	56%	-6%	0%	-3	-15%	-5%
C=C(C)CN1C(=O)C(C)SC1=NN=C1SCC(=O)N1C (configuration not stated)	.	.	.	-21	-12%	.
